This note sets out measurements from PubChem BioAssay AID1745850 (National Center for Advancing Translational Sciences (NCATS), 2022).

In all, about 2,100 compounds went through this assay and about 260 (12%) were called active. Roughly 58% stayed inconclusive and do not appear here. The list shows a part of the results. Unmarked numbers belong to inactive results. The call rests on the fitted dose curve; in most records, active means well fitted cell-killing curve with a large enough effect; inconclusive means small, poorly fitted or top-dose-only effect, or effect the other way; inactive means flat fitted curve, though single readings scatter.
Potency means the concentration at half of the fitted maximal effect.

The test in a line: Viability Counterscreen for Confirmatory qHTS for Inhibitors of ATXN expression. Further: nearly all actives have a fitted effect of over 50% in size. The settings on record: HEK-293 ATXN2-luc cells viability, CellTiter-Fluor, 24 h; activity change, negative = cytotoxicity: at the top concentration. In outline: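 Luminescence read-out (SteadyGlo, 5 min) followed a 30 min Gly-Phe-AFC (25 uM final) viability fluorescence read. ATXN2-luciferase reporter cells were exposed 24 h to a dilution series. Medium-only wells served as the 100% inhibition reference.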
(A counterscreen serves to expose hits that act by an unwanted route or on another target.)
On to `CCOC(=O)C1CCN(c2ncnc3c2cnn3-c2ccc(Cl)cc2)CC1`, for which the “activity change, negative = cytotoxicity” value is -3.15% [at 57.5 µM].
With `CC(C)=C1SC(N2CCN(c3ccc(C)c(Cl)c3)CC2)=NC1=O`, the “activity change, negative = cytotoxicity” value was -5.09%.
For the compound `CCC(=O)OCCNc1cc(Sc2nc3ccccc3[nH]2)c2nonc2c1[N+](=O)[O-]`, the Potency is 3.16 µM (active).
For `CCc1nc2c(OCc3ccc(Cl)cc3Cl)cccn2c1N(C=O)Cc1ccc(OC)cc1`, the “activity change, negative = cytotoxicity” value is -19.5%.
On the same count and under the same terms, the same measure for `COc1ccc(C(=O)Nn2c(SCC(=O)c3ccccc3)nc3ccccc3c2=O)cc1`: -26% [at 57.5 µM]; for `COc1ccc(C2CC(c3cccc(Cl)c3)=NN2c2ccc(S(N)(=O)=O)cc2)cc1` (centres undefined): 3.61% [at 57.5 µM].
Still for that read-out and setting: the same measure for `COc1cccc(/C=N/NC(=O)CC(C)O)c1OC/C=C/c1ccccc1` (centres undefined): -2.85%; for `O=C(Nc1nccs1)c1cccc(N2C(=O)c3cccc4c([N+](=O)[O-])ccc(c34)C2=O)c1`: -18.8% [at 57.5 µM]; for `O=C(Nc1nc(-c2ccc(S(=O)(=O)N3CCOCC3)cc2)cs1)c1ccccc1`: -26.6%.
As for `Cc1nc(SCc2ccc(C(=O)O)cc2)nc2c1CCCC2`, the “activity change, negative = cytotoxicity” value was -2.72%.
Still for that read-out and setting: to `Cc1cc(C)c(C(=O)N2CCCC(N3CCN(c4cccc(C(F)(F)F)c4)CC3)C2)o1` (centres undefined) belongs -17.7%.
Still for that read-out and setting: the same measure for `Cc1cccn2c(Nc3ccccc3)c(-c3ccccn3)nc12`: -19% [at 57.5 µM].
On to `NC(Cc1ccccc1)c1csc(Nc2nccc(C(F)(F)F)n2)n1` (centres undefined), for which the Potency is 14.1 µM (active).
Consider `CCc1ccc(-c2nc(CS(=O)CC(=O)NCc3ccco3)c(C)o2)cc1` (centres undefined), for which the “activity change, negative = cytotoxicity” value was -6.43%.
Turning to `Cn1c(-[n+]2c(-c3ccccc3)cc(-c3ccccc3)cc2-c2ccccc2)nc2c([N+](=O)[O-])cccc21`, the “activity change, negative = cytotoxicity” value was -27.1%.
Still for that read-out and setting: to `O=C(CC1NCCc2ccccc21)Nc1ccc(Cl)cc1` (centres undefined) belongs 11.4%; to `COc1ccc(N2CCN(c3cc(C)nc4ccc(OC)cc34)CC2)cc1`, -28.2%; to `COc1ccc(-c2c[n+]3c4n2CCCCC4=C(c2ccc(Br)cc2)C3)cc1`, -28.7%.
Consider `COc1ccc2c(c1)C(SCC(=O)NCCc1ccc(Cl)cc1)CC(C)(C)O2` (centres undefined), for which the “activity change, negative = cytotoxicity” value is -8.85%.
For `CCCCOc1ccc(NC2=NC3(CCCC3)N=C(N)N2)cc1`, the “activity change, negative = cytotoxicity” value is -22.7% [at 57.5 µM].
`CN(Cc1cnc2nc(N)nc(N)c2n1)c1ccc(C(=O)NC(CCC(=O)O)C(=O)O)c2ccccc12` (centres undefined): the “activity change, negative = cytotoxicity” value is -30.4% [at 57.5 µM].
Regarding `Cc1ccc(N/C(N)=N/c2nc(C)cc(N3CCCCC3)n2)c(C)c1`, the Potency is 3.16 µM (active).
`CSc1sc(-c2nnc(SCC(=O)Nc3ccc(Cl)cc3)n2C)c2c1C=CCC2`: the “activity change, negative = cytotoxicity” value was -6.66%.
The same measure, in the same setting: to `COc1ccc(C)cc1NC(=O)C(Sc1nnc(-c2ccncc2)n1-c1ccc(Cl)cc1)c1ccccc1` (centres undefined) belongs -12.9%; to `Cc1ccc(OCCNC(=O)c2cncc(Br)c2)cc1C`, -20.8% [at 57.5 µM].
On the same count and under the same terms, to `CCOc1ccc(C(=O)Nc2ccc(Cc3ccncc3)cc2)cc1Br` belongs -20.8% [at 57.5 µM]; to `CN1CCC[C@H]1CCNc1ccc2c(=O)c3ccccc3n(C)c2c1`, 14.2% [at 57.5 µM].
The same measure, in the same setting: to `Cc1nn(-c2ccccn2)c2c1C(=O)CC(C)(C)C2N=[N+]=[N-]` (centres undefined) belongs -2.41%.
As for `CC(C)[C@@H]1CC[C@@H](C)C[C@H]1OC(=O)C[n+]1cc(-c2ccc(Cl)cc2)n2c1CCCCC2`, the Potency was 22.4 µM (active).
Same read-out and setting: to `Cc1ccc(Nc2c(-c3ccccn3)nc3cccc(C)n23)cc1` belongs 8.91 µM (active).
On to `Cc1ccc(Nc2c(-c3ccccn3)nc3cc(C)ccn23)cc1`, for which the Potency is 10 µM (active).
Same read-out and setting: to `Clc1ccc(SCc2cc(N3CCOCC3)nc(-c3ccccn3)n2)cc1` belongs 10 µM (active); to `CCN(CC)CCC(c1ccc2c(c1)OCO2)c1c(OC)cc(OC)c2c(-c3ccccc3)cc(=O)oc12` (centres undefined), 20 µM (active).
For `Cn1c2c(c(=O)n(C)c1=O)C(C(F)(F)F)(C(F)(F)F)N=C(CCC1CCCCC1)N2`, the Potency is 20 µM (active).
Turning to `NNc1nc(N)c2c(n1)-c1ccccc1CC21CCCC1`, the “activity change, negative = cytotoxicity” value was -20.9% [at 57.5 µM].
With `CCN1CCS/C1=C\C=C\C1=[N+](CC)CCS1`, the Potency was 25.1 µM (active).
Take `Cc1cc([N+](=O)[O-])nn1Cc1ccc(C(=O)N/N=C/c2ccc(O)cc2O)cc1`: the Potency is 10 µM (active).
For `CC(SC(C)C(=O)NN=Cc1cccc(Cl)c1)C(=O)NN=Cc1cccc(Cl)c1` (centres undefined), the “activity change, negative = cytotoxicity” value was -28.8%.
In the case of `O=C(CN1C(=O)c2ccccc2S1(=O)=O)c1ccc(Cl)cc1Cl`, the “activity change, negative = cytotoxicity” value is -6.86% [at 57.5 µM].
Same read-out and setting: the same measure for `Cc1nonc1C(=O)N/N=C/c1ccc(O)cc1O`: -19%; for `O=C(CNc1cccc(C(F)(F)F)c1)Nc1cccc(S(=O)(=O)N2CCCC2)c1`: -24.1% [at 57.5 µM].
With `CC(=O)c1ccc(S(=O)(=O)N2CCN(CCOc3ccc(Br)cc3)CC2)cc1`, the “activity change, negative = cytotoxicity” value is -18.1%.
On the same count and under the same terms, to `O=C(NCC1CC1)c1ccc2c(c1)S(=O)(=O)c1cc(Cl)ccc1C2=O` belongs -16.3%; to `Cn1c(CCc2nc3ccccc3[nH]2)nnc1SCC#N`, -10.6% [at 57.5 µM].
For `CSc1ncnc2c1ncn2CC(=O)C1CCC2C3CCC4=CC(=O)CCC4(C)C3CCC12C` (centres undefined), the Potency is 17.8 µM (active).
Same read-out and setting: to `COc1ccc(C(NC(C)=O)c2cc(Cl)c3cccnc3c2O)cc1` (centres undefined) belongs 8.91 µM (active).
`COc1ccc(C2CC(c3ccccc3C(F)(F)F)=NN2c2ccc(S(N)(=O)=O)cc2)cc1` (centres undefined): the “activity change, negative = cytotoxicity” value is 13.8% [at 57.5 µM].
Turning to `Cc1cccn2c(=O)c3cc(C(=O)NCCN4CCOCC4)c(=N)n(Cc4ccc(F)cc4)c3nc12`, the “activity change, negative = cytotoxicity” value is -4.46% [at 57.5 µM].
Turning to `COc1ccc(-c2cc(C3CCN(c4ccc(C(C)=O)cc4[N+](=O)[O-])CC3)[nH]n2)cc1`, the Potency was 28.2 µM (active).
